Experimental data taken from the supplement of paper PMC10646978.
± gives the standard deviation.

Experiments:
Conditions in all cases: modulator concentration 10 µM
[1] = tested on: RAW-Dual (murine macrophage reporter line); assay: NF-kB reporter (SEAP) activity fold change vs agonist alone; higher = enhanced NF-kB activity
Procedure, shortened: (§1)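 RAW-Dual murine macrophage reporter cells were plated at 50 000 per well in 384-well plates, pin-transferred compound to 10 μM final, and pre-incubated for 1 hour at 37 °C before a PRR agonist was added and the cells incubated overnight. NF-κB activity was read from supernatant SEAP with QUANTI-Blue at 620 nm absorbance, and IRF activity from Lucia luciferase with QUANTI-Luc by luminescence. Each signal was expressed as fold change by dividing by the mean agonist-only control on the same plate. Two replicate plates were averaged, with errors obtained by propagation.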

[2] = tested on: RAW-Dual (murine macrophage reporter line); assay: IRF reporter (Lucia luciferase) activity fold change vs agonist alone; higher = enhanced IRF activity
Procedure, shortened: as §1

[3] = tested on: RAW-Dual (murine macrophage reporter line); assay: viability score (confluency relative to resting cells, overnight) (fraction); higher = more viable, active = viable (0.7 or more)
Procedure, shortened: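 A compound met the cutoff when both of two confluency masks exceeded 70% of resting cells. Those masks were made with IncuCyte software from IncuCyte images of RAW-Dual macrophages treated overnight at 10 μM final. This is the basis of the viability score, which is confluency relative to resting cells.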

[4] = agonist: CpG ODN 1826 0.5 ug/mL

SMILES: O=C(NCC1(O)CCOc2ccccc21)c1ccccc1C(F)(F)F (stereo not given)
- NF-kB reporter [1, 4]: 1.85 ± 0.095
- NF-kB reporter ([1]; agonist: LPS 0.1 ug/mL): 1.31 ± 0.24
- NF-kB reporter ([1]; agonist: MPLA […]): 1.95 ± 0.67
- IRF reporter ([2]; agonist: 3'3'-cGAMP 10 ug/mL): 0.687 ± 0.44
- IRF reporter ([2]; agonist: LPS 0.1 ug/mL): 0.669 ± 0.34
- IRF reporter ([2]; agonist: MPLA […]): 0.721 ± 0.084
- viability score [3]: 0.574 (inactive)

SMILES: CCOC(=O)c1c(C)n(-c2ccccc2)c2ccc(NS(=O)(=O)c3ccccc3)cc12
- NF-kB reporter [1, 4]: 0.959 ± 0.16
- NF-kB reporter ([1]; agonist: LPS 0.1 ug/mL): 0.95 ± 0.075
- NF-kB reporter ([1]; agonist: MPLA […]): 1.04 ± 0.087
- IRF reporter ([2]; agonist: 3'3'-cGAMP 10 ug/mL): 0.932 ± 0.029
- IRF reporter ([2]; agonist: LPS 0.1 ug/mL): 1.05 ± 0.13
- IRF reporter ([2]; agonist: MPLA […]): 1.21 ± 0.17
- viability score [3]: 0.808 (active)

SMILES: O=C(CCN1C(=O)c2cccc([N+](=O)[O-])c2C1=O)Nc1ccc(Cl)cc1
- NF-kB reporter [1, 4]: 0.886 ± 0.073
- NF-kB reporter ([1]; agonist: LPS 0.1 ug/mL): 1.02 ± 0.058
- NF-kB reporter ([1]; agonist: MPLA […]): 0.899 ± 0.077
- IRF reporter ([2]; agonist: 3'3'-cGAMP 10 ug/mL): 0.848 ± 0.022
- IRF reporter ([2]; agonist: LPS 0.1 ug/mL): 1.4 ± 0.16
- IRF reporter ([2]; agonist: MPLA […]): 1.14 ± 0.23
- viability score [3]: 1.01 (active)

SMILES: COc1ccc(C2=CC(c3cc(OC)c(OC)c(OC)c3)n3ncnc3N2)cc1 (stereo not given)
- NF-kB reporter [1, 4]: 1.26 ± 0.087
- NF-kB reporter ([1]; agonist: LPS 0.1 ug/mL): 1.08 ± 0.066
- NF-kB reporter ([1]; agonist: MPLA […]): 1.22 ± 0.087
- IRF reporter ([2]; agonist: 3'3'-cGAMP 10 ug/mL): 1.15 ± 0.047
- IRF reporter ([2]; agonist: LPS 0.1 ug/mL): 1.07 ± 0.07
- IRF reporter ([2]; agonist: MPLA […]): 1.27 ± 0.15
- viability score [3]: 0.985 (active)

SMILES: Cc1ccccc1-c1noc(-c2cc3ccccc3oc2=O)n1
- NF-kB reporter [1, 4]: 0.911 ± 0.25
- NF-kB reporter ([1]; agonist: LPS 0.1 ug/mL): 0.936 ± 0.077
- NF-kB reporter ([1]; agonist: MPLA […]): 0.917 ± 0.07
- IRF reporter ([2]; agonist: 3'3'-cGAMP 10 ug/mL): 1 ± 0.027
- IRF reporter ([2]; agonist: LPS 0.1 ug/mL): 1.08 ± 0.11
- IRF reporter ([2]; agonist: MPLA […]): 1.21 ± 0.12
- viability score [3]: 0.996 (active)

SMILES: CC(C)c1ccc(NC(=O)C2CCCCC2C(=O)O)cc1 (stereo not given)
- NF-kB reporter [1, 4]: 1.19 ± 0.074
- NF-kB reporter ([1]; agonist: LPS 0.1 ug/mL): 1.06 ± 0.07
- NF-kB reporter ([1]; agonist: MPLA […]): 0.994 ± 0.071
- IRF reporter ([2]; agonist: 3'3'-cGAMP 10 ug/mL): 0.93 ± 0.031
- IRF reporter ([2]; agonist: LPS 0.1 ug/mL): 1.51 ± 0.1
- IRF reporter ([2]; agonist: MPLA […]): 1.24 ± 0.12
- viability score [3]: 0.996 (active)

SMILES: N[C@@H](CC(=O)N1CCn2c(nnc2C(F)(F)F)C1)Cc1cc(F)c(F)cc1F
- NF-kB reporter [1, 4]: 0.793 ± 0.19
- NF-kB reporter ([1]; agonist: LPS 0.1 ug/mL): 0.989 ± 0.063
- NF-kB reporter ([1]; agonist: MPLA […]): 0.905 ± 0.058
- IRF reporter ([2]; agonist: 3'3'-cGAMP 10 ug/mL): 0.908 ± 0.044
- IRF reporter ([2]; agonist: LPS 0.1 ug/mL): 1.05 ± 0.12
- IRF reporter ([2]; agonist: MPLA […]): 1.1 ± 0.16
- viability score [3]: 0.998 (active)

SMILES: CCN(CC)c1nc(Nc2ccc([N+](=O)[O-])cc2)nc(N(CC)CC)n1
- NF-kB reporter [1, 4]: 0.635 ± 0.04
- NF-kB reporter ([1]; agonist: LPS 0.1 ug/mL): 1.07 ± 0.069
- NF-kB reporter ([1]; agonist: MPLA […]): 0.953 ± 0.058
- IRF reporter ([2]; agonist: 3'3'-cGAMP 10 ug/mL): 0.972 ± 0.044
- IRF reporter ([2]; agonist: LPS 0.1 ug/mL): 1.16 ± 0.12
- IRF reporter ([2]; agonist: MPLA […]): 1.01 ± 0.12
- viability score [3]: 0.998 (active)

SMILES: CN(C/C=C/C#CC(C)(C)C)Cc1cccc2ccccc12.Cl
- NF-kB reporter [1, 4]: 1.15 ± 0.054
- NF-kB reporter ([1]; agonist: LPS 0.1 ug/mL): 0.905 ± 0.072
- NF-kB reporter ([1]; agonist: MPLA […]): 0.913 ± 0.049
- IRF reporter ([2]; agonist: 3'3'-cGAMP 10 ug/mL): 1.07 ± 0.068
- IRF reporter ([2]; agonist: LPS 0.1 ug/mL): 0.817 ± 0.14
- IRF reporter ([2]; agonist: MPLA […]): 0.885 ± 0.19
- viability score [3]: 0.702 (active)

SMILES: O=C(NCc1nc(C2CCCCC2)cs1)c1ccc(F)cc1
- NF-kB reporter [1, 4]: 0.898 ± 0.05
- NF-kB reporter ([1]; agonist: LPS 0.1 ug/mL): 1.16 ± 0.11
- NF-kB reporter ([1]; agonist: MPLA […]): 0.918 ± 0.047
- IRF reporter ([2]; agonist: 3'3'-cGAMP 10 ug/mL): 1.03 ± 0.063
- IRF reporter ([2]; agonist: LPS 0.1 ug/mL): 1.26 ± 0.094
- IRF reporter ([2]; agonist: MPLA […]): 1.1 ± 0.09
- viability score [3]: 0.931 (active)

SMILES: Cn1c(=O)c2c(ncn2CC(O)CO)n(C)c1=O (stereo not given)
- NF-kB reporter [1, 4]: 1.02 ± 0.2
- NF-kB reporter ([1]; agonist: LPS 0.1 ug/mL): 1.2 ± 0.35
- NF-kB reporter ([1]; agonist: MPLA […]): 1.08 ± 0.18
- IRF reporter ([2]; agonist: 3'3'-cGAMP 10 ug/mL): 0.887 ± 0.066
- IRF reporter ([2]; agonist: LPS 0.1 ug/mL): 1.32 ± 0.21
- IRF reporter ([2]; agonist: MPLA […]): 1.29 ± 0.23
- viability score [3]: 0.996 (active)

SMILES: Cc1ccc(CNC(=O)C(=O)NC2CCCCC2)cc1
- NF-kB reporter [1, 4]: 1 ± 0.094
- NF-kB reporter ([1]; agonist: LPS 0.1 ug/mL): 0.956 ± 0.11
- NF-kB reporter ([1]; agonist: MPLA […]): 0.963 ± 0.091
- IRF reporter ([2]; agonist: 3'3'-cGAMP 10 ug/mL): 0.97 ± 0.025
- IRF reporter ([2]; agonist: LPS 0.1 ug/mL): 1.46 ± 0.2
- IRF reporter ([2]; agonist: MPLA […]): 1.11 ± 0.21
- viability score [3]: 1.01 (active)

SMILES: CCCc1cc(=O)[nH]c(=S)[nH]1
- NF-kB reporter [1, 4]: 1.37 ± 0.11
- NF-kB reporter ([1]; agonist: LPS 0.1 ug/mL): 1.07 ± 0.05
- NF-kB reporter ([1]; agonist: MPLA […]): 1.3 ± 0.11
- IRF reporter ([2]; agonist: 3'3'-cGAMP 10 ug/mL): 0.611 ± 0.028
- IRF reporter ([2]; agonist: LPS 0.1 ug/mL): 1.03 ± 0.082
- IRF reporter ([2]; agonist: MPLA […]): 0.903 ± 0.076
- viability score [3]: 1.02 (active)

SMILES: OCCN1CCN(C(c2cccs2)c2ccc3cccnc3c2O)CC1 (stereo not given)
- NF-kB reporter [1, 4]: 1.95 ± 0.14
- NF-kB reporter ([1]; agonist: LPS 0.1 ug/mL): 0.699 ± 0.036
- NF-kB reporter ([1]; agonist: MPLA […]): 0.66 ± 0.048
- IRF reporter ([2]; agonist: 3'3'-cGAMP 10 ug/mL): 0.759 ± 0.049
- IRF reporter ([2]; agonist: LPS 0.1 ug/mL): 0.332 ± 0.027
- IRF reporter ([2]; agonist: MPLA […]): 0.26 ± 0.021
- viability score [3]: 0.155 (inactive)

SMILES: CN(CCO)c1ccc2nonc2c1[N+](=O)[O-]
- NF-kB reporter [1, 4]: 1.39 ± 0.085
- NF-kB reporter ([1]; agonist: LPS 0.1 ug/mL): 1.18 ± 0.11
- NF-kB reporter ([1]; agonist: MPLA […]): 1.33 ± 0.087
- IRF reporter ([2]; agonist: 3'3'-cGAMP 10 ug/mL): 0.886 ± 0.034
- IRF reporter ([2]; agonist: LPS 0.1 ug/mL): 1.28 ± 0.086
- IRF reporter ([2]; agonist: MPLA […]): 0.996 ± 0.088
- viability score [3]: 1 (active)
